Rows were chosen to be rich in hits. Some 3.4% of all compounds tested hit in one or more screens of this group.
Bim-Mcl-1 = inhibitors of Bim peptide binding to Mcl-1, primary screen, biochemical, bead-based flow cytometry, multiplex; Induced myeloid leukemia cell differentiation protein Mcl-1 (Homo sapiens), Q07820; inhibition, % at 10 µM; Bim peptide-Mcl-1 binding; hit rate 0.1% among 190,000; in the data active = inhibition above about 40%;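 note: 0% = no compound tracer wells and 100% = peptide blocker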
Target sequence (Q07820 whole entry, looked up): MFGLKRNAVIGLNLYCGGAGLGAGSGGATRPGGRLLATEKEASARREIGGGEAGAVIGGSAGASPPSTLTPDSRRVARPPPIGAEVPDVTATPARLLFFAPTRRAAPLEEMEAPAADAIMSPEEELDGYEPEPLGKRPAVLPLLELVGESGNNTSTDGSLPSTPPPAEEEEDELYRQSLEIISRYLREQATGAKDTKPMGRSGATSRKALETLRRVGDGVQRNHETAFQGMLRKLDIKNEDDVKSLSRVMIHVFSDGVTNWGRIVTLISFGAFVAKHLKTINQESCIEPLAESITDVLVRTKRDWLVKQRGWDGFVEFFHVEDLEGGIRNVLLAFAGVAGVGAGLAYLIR
Mcl1-Bid inh = Mcl-1/Bid binding inhibitors, primary screen, biochemical, TR-FRET, 1536-well; hit rate 0.97% among 220,000; inhibition, % at 21.7 µM; Induced myeloid leukemia cell differentiation protein Mcl-1 (Homo sapiens), Q07820; TR-FRET Mcl-1/Bid-Dy647 peptide binding;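 active = compounds that cut the binding signal by more than half at the single screening dose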;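 note: His-tagged Mcl-1 with europium anti-His antibody binding Bid BH3 peptide; 0% = Mcl-1 plus peptide wells and 100% = peptide-only wells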
m-calpain inh = inhibitors of pig calpain II, primary screen, biochemical, fluorogenic peptide substrate, 1536-well; hit rate 0.37% among 220,000; inhibition, % at 16 µM; purified calpain II, 30 min; AID 1236, 2008;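 active = inhibition above about 50%, limit read from the data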
14-3-3 Bad inh = inhibitors of 14-3-3 zeta/Bad binding, primary screen, biochemical, TR-FRET, bovine 14-3-3 zeta; inhibition, % at 21.7 µM; 14-3-3 protein zeta/delta (Bos taurus), P63103; TR-FRET 14-3-3zeta/Dy647-pBad peptide displacement, 1 h; AID 781, 2007; hit rate 0.71% among 220,000;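 active = inhibition above about 70%, limit read from the data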;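 note: 0% = full 14-3-3 plus peptide FRET controls and 100% = background without 14-3-3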
Target sequence (P63103 whole entry, looked up): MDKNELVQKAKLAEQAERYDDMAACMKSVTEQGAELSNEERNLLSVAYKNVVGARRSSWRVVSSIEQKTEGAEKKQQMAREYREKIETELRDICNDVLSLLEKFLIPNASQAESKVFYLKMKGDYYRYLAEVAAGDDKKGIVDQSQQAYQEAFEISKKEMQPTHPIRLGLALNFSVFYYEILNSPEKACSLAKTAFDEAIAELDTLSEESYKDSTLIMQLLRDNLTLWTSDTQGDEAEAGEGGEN
Mcl1 Noxa PPI = Mcl-1/Noxa binding inhibitors, primary screen, biochemical, TR-FRET, 1536-well; TR-FRET Mcl-1/Noxa peptide binding, 2 h; inhibition, % at 21.7 µM; hit rate 1.5% among 220,000; Induced myeloid leukemia cell differentiation protein Mcl-1 (Homo sapiens), Q07820;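 active = compounds that cut the protein-peptide binding signal by more than 50% relative to plate controls in a single-dose test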;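 note: His-tagged Mcl-1 with rhodamine Noxa BH3 peptide and terbium anti-His antibody; 0% = Mcl-1 plus Noxa peptide wells and 100% = peptide-only wells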
p47phox inh = p47phox/p22phox peptide binding inhibitors, primary screen, biochemical, uHTS, NADPH oxidase regulatory subunit. Neutrophil cytosol factor 1 (Homo sapiens), P14598. fluorescence polarization, 2 h. inhibition, % at 24.7 µM. hit rate 0.53% among 220,000;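 active = inhibition above about 30%, limit read from the data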;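 note: 0% = p47phox with labelled peptide and 100% = labelled peptide alone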
Starred values were filed as active, the others as inactive; . = no result given; ! = not confirmed by another sample; [ ] = remark or other dose.

SMILES | Bim-Mcl-1 | Mcl1-Bid inh | m-calpain inh | 14-3-3 Bad inh | Mcl1 Noxa PPI | p47phox inh
COc1ccc(CCNC(=O)c2nnn(CC(=O)Nc3cccc(F)c3)c2N)cc1OC | 0 | -18 | -43 | -6 | 10 | -4
CCOC(=O)CCNCc1ccc(OC)c(OC)c1 | . | -3 | 18 | 5 | 54* | -3
Fc1ccccc1NC(=S)NN(Cc1ccccc1)c1ccccc1 | 3 | -28 | -29 | -4 | -10 | -13
CCCCNC(=S)N1CCN(C)CC1 | -1 | -7 | -8 | 40 | 21 | -3
O=[N+]([O-])c1ccccc1/C=C/C=N/n1c(-c2ccccc2)n[nH]c1=S | -3 | -33 | 19 | 7 | 73* | 7
COc1ccc(-n2cc(-c3ccc(OC(F)F)cc3)[n+]3c2CCCCC3)cc1 | -1 | 90* | 27 | 12 | 9 | -7
COc1cccc(OCc2cc(/C=N/Nc3ccc(C(=O)O)cc3)ccc2OC)c1 | . | -34 | -12 | 1 | 67* | -24
Cn1c(CSCc2ccc(Cl)cc2)nnc1SCC(=O)Nc1nc2ccccc2s1 | -1 | 62* | -16 | -6 | 1 | -12
C=CCOC(=O)/C(=C\c1ccccc1)NC(=O)c1ccc(C)cc1 | 1 | -17 | -25 | 0 | 117* | -3
CCN1CCN(Cc2ccc(NC(=O)c3cc(NC(=O)c4cc5cccc(OC)c5o4)cc(OC)c3)cc2C(F)(F)F)CC1 | . | -7 | 2 | 36 | 25 | 57*
O=C(Cc1cccs1)Nc1ccc(S(=O)(=O)N2CCCCC2)cc1 | -2 | 24 | -192 | 1 | 66* | -60
O=S(=O)(c1ccc2nc(Cc3ccccc3)[nH]c2c1)N1CCOCC1 | 0 | 21 | 27 | 88* | 8 | -5
O=C(COc1ccc(Cl)cc1)Nc1ccc(Cl)cn1 | 0 | -15 | 7 | 82* | -1 | -1
Cc1ccc(Cl)cc1N(Cc1ccc(C(=O)NCc2cccnc2)cc1)S(=O)(=O)c1ccccc1 | -4 | 1 | 52* | 0 | -4 | -11
COc1ccc(C(c2c(C)[nH]n(C(N)=S)c2=O)C(C#N)C#N)cc1 (stereo unspecified) | -6 | -57 | 15 | -19 | -50 | -7
C=CCNCCCOc1ccc(C(C)(C)c2ccccc2)cc1 | -2 | 52* | -8 | 62 | 32 | -7
COc1cccc(C(=O)/C=C/Nc2ccc(S(=O)(=O)Nc3onc(C)c3C)cc2)c1 | 66* | -12 | -26 | -1 | 2 | -9
COCCNC(=S)Nc1ccc2nc(N3CCCC3)cc(C)c2c1 | 4 | -75 | -30 | -5 | 42 | 11
CC1CCN(C2(O)C(=O)Nc3ccc(Br)cc32)CC1 (stereo unspecified) | 93* | -16 | 20 | 83* | -1 | -2
Cc1ccccc1NC(=S)NNC(=O)c1ccncc1 | 0 | -28 | -2 | -10 | -4 | -1
CCOC(=O)c1c(CSc2ccc(C)cc2)oc2ccc(O)cc12 | -4 | -9 | 5 | -5 | 24 | -11
Cc1ccc(Nc2cc(C)c3c(O)cccc3n2)cc1C | . | -25 | -15 | -1 | 54* | -10
O=C(Cn1nnc(-c2ccccc2)n1)N/N=C/c1ccco1 | 1 | -24 | -4 | -14 | 11 | -6
COc1ccccc1-c1cc(C(=O)Nc2sc3c(c2C#N)CCC(C)C3)c2ccccc2n1 (stereo unspecified) | -1 | -17 | -176 | -2 | -5 | -66
O=C(CNC(=O)c1ccc(F)cc1)N/N=C/c1cc(Br)ccc1OC(=O)/C=C/c1ccco1 | . | -1 | -13 | 0 | 59* | -16
SMILES | Bim-Mcl-1 | Mcl1-Bid inh | m-calpain inh | 14-3-3 Bad inh | Mcl1 Noxa PPI | p47phox inh
C=CCn1c(SCc2ccc([N+](=O)[O-])cc2)nnc1C(C)NC(=O)c1ccccc1 (stereo unspecified) | 0 | 94* | 9 | -7 | 15 | 0
Cc1ccc(CNC(=O)c2ccc(COc3ccccc3)cc2)cc1 | -6 | -34 | -14 | -11 | 12 | -15
CN1CCN(CCCNC(=O)c2ccc(/C=C3/Sc4ccccc4N(Cc4cccc(Cl)c4)C3=O)cc2)CC1 | -1 | -51 | -48 | 77* | 28 | 78*
Cc1cccc(OC2CCN(Cc3nc(CC4CC4)no3)CC2)c1 | 0 | -35 | 25 | 0 | -3 | -5
O=C(O)c1ccc(N/N=C/c2ccc(-c3cc(Cl)ccc3Cl)o2)cc1 | . | 62* | 23 | 14 | 111* | -25
Cn1c(NC(=O)/C=C\c2ccccc2)cc(=O)n(C)c1=O | 0 | -24 | 64* | -7 | -24 | -9
CC(=O)c1ccc(-n2c(-c3cc(-c4ccco4)[nH]n3)n[nH]c2=S)cc1 | -5 | -91 | -64 | -9 | 63* | -12
Fc1ccc(NC(=S)Nc2cccnc2)c(F)c1F | -1 | -42 | 17 | -8 | 9 | -6
CC(C)n1c(Nn2cnnc2)nc2ccccc21 | 2 | -46 | -30 | -8 | 103* | -11
O=C(N/N=C/c1ccccc1OCc1ccccc1)c1cccs1 | 0 | -2 | -46 | -18 | -4 | -19
CCn1c(=N)c(S(=O)(=O)c2ccccc2)cc2c(=O)n3ccccc3nc21 | 2 | 9 | -268 | 79* | 19 | 18
COc1ccccc1-n1cc(CN2CCCC(CO)(Cc3cccc(Cl)c3)C2)cn1 (stereo unspecified) | -4 | -9 | -31 | -6 | -17 | -14
Cc1ccc(NC(=O)c2ccco2)cc1C | -1 | -6 | 8 | -3 | -6 | -18
O=C(c1ccco1)N1CCN(CC(=O)N2c3ccccc3CCc3ccccc32)CC1 | -2 | 56* | 9 | 31 | 15 | 10
COc1ccc(Cl)cc1NC(=O)/C=C\C(=O)O | 0 | -11 | -18 | 29 | 14 | -8
COc1cc(SC)ccc1C(=O)NCc1ccc(C)cc1 | -6 | -21 | 5 | 14 | 5 | -4
O=C(NCc1ccccc1)c1ccc2c(=O)n(CC3CCCO3)c(=S)[nH]c2c1 (stereo unspecified) | -2 | -44 | 22 | 10 | 4 | -55
CCCn1c(SCC(=O)Nc2cccc(S(=O)(=O)N(C)C)c2)nc2ccccc2c1=O | . | -22 | -15 | -3 | -26 | -9
Cc1ccc(NC(=O)c2cc(N3C(=O)CCC3=O)ccc2N2CCCCC2)cc1 | -1 | -7 | -53 | 5 | 19 | -9

Assay outcomes from PubChem.
